Among the data in PubChem BioAssay (NCATS) are Potency, outcome and max response values, retold here.

Test [1] concerns the target Ubiquitin carboxyl-terminal hydrolase 1 (Homo sapiens) (UniProt O94782). The test is described as follows: Inhibitors of USP1/UAF1: Pilot qHTS (AID 504865). Further: nearly all actives have a fitted effect of over 35% in size. Further: potency means the concentration at half of the fitted maximal effect. The gist of the method:
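In 50mM HEPES pH 7.8 containing 0.5mM EDTA, 1mM TCEP, 0.1 mg/ml BSA and 0.01% Tween-20, 1nM USP1/UAF1 is exposed to compound for 15 min, then Ub-Rho (150nM final) is added and fluorescence is read over time.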
For orientation: Quantitative high-throughput screening tests each substance at several concentrations.

In test [2] the target is phosphoglycerate mutase (Leishmania major) (UniProt Q4Q090). Kind of test: qHTS Validation Assay to Find Inhibitors of Phosphoglycerate Mutase (AID 504548). Further: series mostly up to about 58 µM. In a few lines:
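Lm PGAM 1.25nM final; 100 mM TEA pH 7.6, 5 mM MgCl2, 0.01% Tween-20; 45 min RT; Kinase-GloPlus, 10 min; end-point luminescence. Enzyme-free wells as negative controls.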

Test [3] deals with Peroxisome proliferator-activated receptor gamma (Homo sapiens) (UniProt P37231). Kind of test: qHTS assay for small molecule agonists of peroxisome proliferator-activated receptor gamma signaling (AID 588536; active means well fitted curve in the direction sought with a large enough effect in the signal ratio, with a control signal flat, not every such curve was filed as active; the % refers to the signal ratio). In a few lines: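 PPAR-gamma-UAS-bla HEK293 cells in medium with 1% charcoal/dextran-treated FBS were exposed to compounds for 16 h at 37 C. Beta-lactamase activity was read with CCF4 substrate (405 nm excitation, 460/530 nm emission).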
Chain of Peroxisome proliferator-activated receptor gamma (Homo sapiens) (P37231 whole entry, looked up): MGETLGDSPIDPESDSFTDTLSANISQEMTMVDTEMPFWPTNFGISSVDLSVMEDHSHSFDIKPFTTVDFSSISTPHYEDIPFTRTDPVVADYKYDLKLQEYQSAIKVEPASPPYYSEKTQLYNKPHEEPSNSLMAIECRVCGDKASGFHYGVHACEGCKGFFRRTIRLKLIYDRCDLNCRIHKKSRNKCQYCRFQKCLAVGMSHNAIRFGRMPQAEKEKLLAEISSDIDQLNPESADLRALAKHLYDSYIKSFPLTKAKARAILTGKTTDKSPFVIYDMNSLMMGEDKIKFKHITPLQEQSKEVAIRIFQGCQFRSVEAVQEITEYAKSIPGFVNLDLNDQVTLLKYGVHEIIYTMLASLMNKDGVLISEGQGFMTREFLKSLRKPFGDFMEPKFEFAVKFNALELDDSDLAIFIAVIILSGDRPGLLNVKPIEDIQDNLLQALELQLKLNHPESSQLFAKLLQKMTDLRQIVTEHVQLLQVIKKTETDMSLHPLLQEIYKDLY

Test [4] shares this target. The test is described as follows: qHTS assay for small molecule antagonists of peroxisome proliferator-activated receptor gamma signaling (AID 588537; active means well fitted inhibition curve with a large enough effect in the signal ratio, with a control signal flat, not every such curve was filed as active; the % refers to the signal ratio;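 further: reporter cells co-stimulated with 50 nM rosiglitazone agonist during compound treatment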). The gist of the method: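 PPAR-gamma-UAS-bla HEK293 cells (3000/well, 1% charcoal/dextran-stripped FBS) were preincubated 6-6.5 h at 37 C, given titrated compounds, then stimulated with 50 nM rosiglitazone for 16 h. Beta-lactamase activity was read with CCF4 dye; IC50 came from Hill fits.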

Test [5] is described as follows: qHTS assay for small molecule agonists of retinoid X receptor alpha signaling (AID 588544; calls by dose curve). The settings on record: HEK293T RXRa-UAS-bla, beta-lactamase reporter, 18 h; 530 nm emission.
Test [6] concerns the target Retinoic acid receptor RXR-alpha (Homo sapiens) (UniProt P19793). The test is described as above.
Test [7] can be described thus: qHTS assay for small molecule antagonists of retinoid X receptor alpha signaling (AID 588546; active means well fitted inhibition curve with a large enough effect in the signal ratio, with a control signal flat, not every such curve was filed as active; the % refers to the signal ratio;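 further: cells stimulated with 9-cis-retinoic acid as agonist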). The settings on record: HEK293T RXRa-UAS-bla, beta-lactamase ratio, antagonist mode; measured here: W530 green channel, cytotoxicity proxy. In a few lines: (§1)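 Beta-lactamase reporter inhibition, read as CCF4 fluorescence ratio (ex 405, em 460/530 nm) after 2 h at RT. HEK293T UAS-bla cells, 2500/well, were stimulated with 9-cis-RA at 500 or 100 nM final alongside test compound for 18 h at 37 C.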

For test [8], the target named is Retinoic acid receptor RXR-alpha (Homo sapiens) (UniProt P19793). Described as above. The settings on record: HEK293T RXRa-UAS-bla, beta-lactamase ratio, antagonist mode. In a few lines:
as §1

The target in test [9] is Thyroid hormone receptor beta (Homo sapiens) (UniProt P10828). The test is described as follows: qHTS assay for small molecule agonists of thyroid hormone receptor beta signaling (AID 588545; calls by dose curve). The gist of the method:
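Cells (2500/well) were seeded, incubated 4 hrs at 37 C, dosed with a compound series, incubated 18 hrs, loaded with CCF4 dye for 2 hrs at RT, then read for fluorescence. Data were scaled between DMSO (0%) and 10 nM T3 (100%).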

“And” between values parts separate entries of the source, which are not always exact repeats. Equal entries are not always repeated. Records with an inconclusive call do not appear. Entries that show only a call come without a potency. The source made the active and inactive calls. Unless noted, the call rests on the fitted dose curve; in most records, active means well fitted curve in the direction sought with a large enough effect; inconclusive means small, poorly fitted or top-dose-only effect, or another doubt; inactive means no such curve, though single readings can be large; an effect the other way counts as inactive or inconclusive. Peptide text beside a SMILES is read from it.

Chain of Ubiquitin carboxyl-terminal hydrolase 1 (Homo sapiens) (O94782 whole entry, looked up): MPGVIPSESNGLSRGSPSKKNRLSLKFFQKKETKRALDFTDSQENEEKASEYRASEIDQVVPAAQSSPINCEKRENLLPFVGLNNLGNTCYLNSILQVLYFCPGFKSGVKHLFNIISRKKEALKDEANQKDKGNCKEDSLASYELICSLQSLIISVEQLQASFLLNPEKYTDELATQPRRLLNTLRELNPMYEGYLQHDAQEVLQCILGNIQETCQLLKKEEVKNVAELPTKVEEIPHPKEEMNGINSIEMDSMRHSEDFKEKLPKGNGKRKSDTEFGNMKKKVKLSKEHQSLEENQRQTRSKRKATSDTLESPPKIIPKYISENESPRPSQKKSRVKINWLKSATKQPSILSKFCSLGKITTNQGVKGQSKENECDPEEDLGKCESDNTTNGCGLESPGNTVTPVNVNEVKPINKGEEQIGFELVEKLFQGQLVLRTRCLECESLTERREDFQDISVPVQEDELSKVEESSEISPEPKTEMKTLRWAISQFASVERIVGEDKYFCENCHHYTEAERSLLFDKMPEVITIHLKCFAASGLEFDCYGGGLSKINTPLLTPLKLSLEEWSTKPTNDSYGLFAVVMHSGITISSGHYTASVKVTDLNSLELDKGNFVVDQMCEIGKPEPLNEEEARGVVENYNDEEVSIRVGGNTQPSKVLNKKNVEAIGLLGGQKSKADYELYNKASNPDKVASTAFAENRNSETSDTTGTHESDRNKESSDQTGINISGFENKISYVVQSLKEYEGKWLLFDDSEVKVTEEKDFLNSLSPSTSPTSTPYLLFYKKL
Chain of Retinoic acid receptor RXR-alpha (Homo sapiens) (P19793 whole entry, looked up): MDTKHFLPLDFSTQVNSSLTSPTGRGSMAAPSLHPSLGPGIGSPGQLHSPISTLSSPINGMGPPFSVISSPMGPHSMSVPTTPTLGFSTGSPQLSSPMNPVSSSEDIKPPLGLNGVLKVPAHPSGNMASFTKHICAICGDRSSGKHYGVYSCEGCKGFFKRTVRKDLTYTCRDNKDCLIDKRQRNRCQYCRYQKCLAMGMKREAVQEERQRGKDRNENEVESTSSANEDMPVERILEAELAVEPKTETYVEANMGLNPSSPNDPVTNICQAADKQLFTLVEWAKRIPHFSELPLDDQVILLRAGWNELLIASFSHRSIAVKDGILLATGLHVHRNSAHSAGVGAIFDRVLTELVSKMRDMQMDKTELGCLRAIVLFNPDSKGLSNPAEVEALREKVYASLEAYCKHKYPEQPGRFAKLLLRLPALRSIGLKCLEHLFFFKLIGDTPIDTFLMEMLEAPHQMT
Chain of Thyroid hormone receptor beta (Homo sapiens) (P10828 whole entry, looked up): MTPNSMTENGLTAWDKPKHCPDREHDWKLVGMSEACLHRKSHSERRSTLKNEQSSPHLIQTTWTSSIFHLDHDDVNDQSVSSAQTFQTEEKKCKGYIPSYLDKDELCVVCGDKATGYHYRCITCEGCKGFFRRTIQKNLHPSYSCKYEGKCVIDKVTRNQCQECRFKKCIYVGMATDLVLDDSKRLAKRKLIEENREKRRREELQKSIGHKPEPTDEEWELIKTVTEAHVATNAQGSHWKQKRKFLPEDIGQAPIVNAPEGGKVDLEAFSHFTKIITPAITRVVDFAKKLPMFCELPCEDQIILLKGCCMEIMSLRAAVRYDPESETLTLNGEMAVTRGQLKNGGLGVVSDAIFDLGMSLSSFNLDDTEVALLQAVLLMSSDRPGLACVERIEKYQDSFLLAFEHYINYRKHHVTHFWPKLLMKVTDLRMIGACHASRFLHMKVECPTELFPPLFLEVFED
Chain of phosphoglycerate mutase (Leishmania major) (Q4Q090 1-553): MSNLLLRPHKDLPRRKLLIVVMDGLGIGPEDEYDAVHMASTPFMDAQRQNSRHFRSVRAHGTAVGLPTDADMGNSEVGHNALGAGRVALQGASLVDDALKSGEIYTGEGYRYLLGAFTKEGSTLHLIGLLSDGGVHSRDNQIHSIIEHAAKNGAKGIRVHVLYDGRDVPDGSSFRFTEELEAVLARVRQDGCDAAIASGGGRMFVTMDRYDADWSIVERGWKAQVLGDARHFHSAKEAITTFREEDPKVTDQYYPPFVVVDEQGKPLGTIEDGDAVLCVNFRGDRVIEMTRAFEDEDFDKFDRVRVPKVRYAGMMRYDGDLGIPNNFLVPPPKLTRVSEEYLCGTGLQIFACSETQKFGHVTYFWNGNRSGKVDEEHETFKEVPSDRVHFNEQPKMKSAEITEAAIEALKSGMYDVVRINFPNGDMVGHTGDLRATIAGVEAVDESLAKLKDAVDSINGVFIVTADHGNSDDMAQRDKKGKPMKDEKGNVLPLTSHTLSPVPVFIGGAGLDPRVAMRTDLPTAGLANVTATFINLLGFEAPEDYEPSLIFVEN

As to `NC(=O)c1ncn(C2OC(CO)C(O)C2O)n1` (stereo not drawn), in test [1], the Potency entry was “inactive”. On the same count and under the same terms, then `O=C(O)c1cc(O)c2c(c1)[O][Bi][O]2`, with “inactive”; and `CCCC(=O)Nc1ncnc2c1ncn2C1OC2COP(=O)(O)OC2C1OC(=O)CCC` (stereo not drawn), with “inactive”; and `C=C1C(=CC=C2CCC[C@@]3(C)[C@@H]2CC[C@H]3[C@H](C)CCCC(C)C)C[C@@H](O)C[C@@H]1O`, with 22.4 µM (active). For the compound `O=C(COc1ccc(Cl)cc1)OCCNC12CC3CC(CC(C3)C1)C2`, the Potency result in test [1] is “inactive”.

Take `CC1(C)S[C@@H]2[C@H](NC(=O)[C@@H](NC(=O)N3CCNC3=O)c3ccccc3)C(=O)N2[C@H]1C(=O)O`: the Potency entry in test [1] is “inactive”. With `CCCC(=O)Nc1ncnc2c1ncn2[C@@H]1O[C@@H]2COP(=O)(O)O[C@H]2[C@H]1OC(=O)CCC`, in test [1], the Potency entry is “inactive”. Regarding `COCC(=O)Nc1cc(Sc2ccccc2)ccc1N=C(NC(=O)OC)NC(=O)OC`, the Potency result in test [1] is “inactive”.

As for `CCCCCCCCCCCCCC[n+]1ccc(C)cc1`, the Potency in test [1] was 56.2 µM (active). `C[C@]12CCC(=O)C=C1CC[C@@H]1[C@@H]2[C@@H](O)C[C@@]2(C)[C@H]1CC[C@]2(O)C(=O)COP(=O)(O)O`: in test [1], the Potency result was “inactive”. With `O=C1C(=O)c2ncccc2-c2cccnc21`, the Potency in [1] is 50.1 µM (active).

Regarding `O=S(=O)(O)c1cc(O)c2c(N=Nc3ccc(Nc4ccccc4)c4c(S(=O)(=O)O)cccc34)cc(S(=O)(=O)O)cc2c1`, the Potency in [1] was 11.2 µM (active). Still for that read-out and setting: as for `CCN(CC)Cc1cc(Nc2ccnc3cc(Cl)ccc23)ccc1O`, the entry is “inactive”; as for `Cc1c(C)c2c(c(C)c1O)CC[C@@](C)(CCC[C@H](C)CCC[C@H](C)CCCC(C)C)O2`, “inactive”; as for `C#CCOc1ccc2c(C)cc(=O)oc2c1`, “inactive”. As for `CCCCCCCCCCCC[n+]1ccc2ccccc2c1`, the Potency in [1] is 89.1 µM (active).

For `C=CCSSSCC=C`, the Potency result in [1] is “inactive”. The same measure, in the same setting: as for `O=C(O)CC/C=C\CC[C@H]1[C@@H](N2CCCCC2)[C@@H](O)C[C@@H]1OCc1ccc(-c2ccccc2)cc1`, the entry is “inactive”.

Turning to `CCCCCCOc1ccc(C(=N)N(CCCC)CCCC)c2ccccc12`, the Potency in test [1] is 39.8 µM (active).

On to `CC1=C(/C=C/C(C)=C/C=C/C(C)=C/C=C/C=C(C)/C=C/C=C(C)/C=C/C2=C(C)CCCC2(C)C)C(C)(C)CCC1`, for which the Potency entry in test [1] is “inactive”.

Consider `CC1(C)S[C@@H]2[C@H](NC(=O)Cc3ccccc3)C(=O)N2[C@H]1C(=O)O`, for which the Potency result in test [1] was “inactive”.

Consider `COC(C(=O)C(O)C(C)O)C1Cc2cc3cc(OC4CC(OC5CC(O)C(O)C(C)O5)C(O)C(C)O4)c(C)c(O)c3c(O)c2C(=O)C1OC1CC(OC2CC(OC3CC(C)(O)C(O)C(C)O3)C(O)C(C)O2)C(O)C(C)O1` (stereo not drawn), for which the Potency entry in [1] is “inactive”. For `CC[N+](C)(C)Cc1ccccc1Br`, the Potency entry in [1] is “inactive”.

As for `C[C@@H]1CCC2[C@@H](C)[C@@H](O)O[C@@H]3O[C@@]4(C)CC[C@@H]1[C@@]23OO4` (stereo partly drawn), in [1], the Potency entry is “inactive”. `NC1C2CN(c3nc4c(cc3F)c(=O)c(C(=O)O)cn4-c3ccc(F)cc3F)CC12` (stereo not drawn): the Potency entry in [1] is “inactive”.

As for `CCC(=O)NCCC1CCc2ccc3c(c21)CCO3` (stereo not drawn), the Potency entry in [1] was “inactive”. Regarding `Nc1c(Br)cc(Br)cc1CNC1CCC(O)CC1` (stereo not drawn), in test [1], the Potency entry was “inactive”. Still for that read-out and setting: then `CC(=O)N[C@@H](CC(=O)O)C(=O)N[C@@H](CCC(=O)O)C(=O)O` (Ac-Asp-Glu-OH), with “inactive”. As to `CN1Cc2c(N)cccc2C(c2ccccc2)C1` (stereo not drawn), the compound was classed as inactive in [2]. In test [1], the Potency result is “inactive”.

Take `Clc1cc(Cl)c(OCC#CI)cc1Cl`: the Potency result in test [1] was “inactive”.

With `COc1ccc2c3c1O[C@H]1C[C@@H](O)C=C[C@@]31CCN(C)C2`, in test [1], the Potency entry was “inactive”.

Consider `Cc1cn([C@H]2C[C@H](O)[C@@H](CO)O2)c(=O)[nH]c1=O`, for which the Potency result in [1] was “inactive”. Take `CCCCCCC(O)C/C=C/CCCCCCCC(=O)O` (stereo not drawn): the Potency entry in [1] is “inactive”. On to `Nc1c(N=Nc2ccc(-c3ccc(N=Nc4cc(S(=O)(=O)O)c5ccccc5c4N)cc3)cc2)cc(S(=O)(=O)O)c2ccccc12`, for which the Potency in test [1] is 15.8 µM (active). The same measure, in the same setting: as for `COC(=O)CCC(=O)CN`, the entry is “inactive”. In the case of `O=C(O)CN(CCN(CC(=O)O)CC(=O)O)CC(=O)O`, the Potency result in [1] was “inactive”. For the same compound, the compound was classed as inactive in [3], in [4] and in [6]. Besides, the max response was -4.26% and -8.64% in test [5]; -5.66% and -2.36% in test [7]; -4.8% (inactive) and -20.2% (inactive) in test [8]. Regarding `O=S(=O)(O)O`, the Potency entry in test [1] is “inactive”. Also, the outcome in test [3], in test [4], in [6] and in [9] was inactive. Besides, the max response is -13.7% and 0.0864% in [5]; -14.3% and 12.6% in [7]; -0.45% (inactive) and -13.7% (inactive) in test [8].

Turning to `CC(=O)Oc1c(C)cc(OCC(O)CNC(C)C)c(C)c1C` (stereo not drawn), in test [1], the Potency result is “inactive”. As for `CC(=O)Oc1cc(C)c(OC(C)=O)c2ccccc12`, the Potency result in [1] is “inactive”.
